High-throughput results from PubChem BioAssay.
RGS4-Gao reg = modulates binding of RGS4 to human Galphao | Multiplexed bead flow cytometry; actives lie on both sides | P09471 | 220,000 compounds, 0.33% hits | binding response (% of control), % at 10 µM; in the data active = binding response below about 49% or above about 150%; inactive = in between;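 also: fluorescent Galphao activated with aluminum fluoride binding bead-coupled RGS4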
RGS8-Gao reg = modulates binding of RGS8 to human Galphao | P09471 | multiplexed bead flow cytometry; actives lie on both sides | response (percent of control binding), % at 10 µM | 220,000 compounds, 0.34% hits | AID 1423; in the data active = response below about 60% or above about 140%; inactive = in between;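 also: Galphao activated as the GDP aluminium fluoride complex binding bead-coupled RGS8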
GSH fluor = GSH bead compound fluorescence profile; fluorescence (KMESF) at 10 µM; GSH beads flow cytometry, compound fluorescence 488/530 nm; active compounds read high; 190,000 compounds, 0.25% hits; in the data active = fluorescence above about 89;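 also: glutathione beads carrying GST-tagged Bcl family fusion proteins plus one bare bead set; values are compound well signal with DMSO vehicle wells as background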
RGS16-Gao = modulates binding between human RGS16 and Galphao | bead-based flow cytometry RGS16-Galphao binding, fluorescence; actives lie on both sides | binding response (% of control), % at 10 µM | 220,000 compounds, 0.38% hits;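 also: Galphao activated by GDP with aluminum fluoride before binding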
RGS7-Gao reg = human RGS7-Galphao interaction regulation. AID 1439. binding response (% of control), % at 10 µM. Multiplexed bead flow cytometry, RGS7-Galphao binding; actives lie on both sides. 220,000 compounds, 0.35% hits. P09471; in the data active = binding response below about 49% or above about 150%; inconclusive = no clear call, values can overlap the other calls; inactive = in between;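 also: fluorescent Galphao held in activated GDP-AlF4 state binding bead-coupled RGS7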
Avidin fluor = compound fluoresces at 488/530 nm on avidin beads | compound fluorescence 488/530 nm, flow cytometry; active compounds read high | fluorescence (KMESF) at 10 µM | 220,000 compounds, 0.38% hits | AID 1775; in the data active = fluorescence above about 47
RGS4-Gao HTS = RGS4-Galphao interaction regulator (human) | AID 1504 | multiplexed bead flow cytometry, RGS–Galpha-o binding | 1,600 compounds, 99% hits | RGS4–Galpha-o binding response, % at 10 µM | shares compounds with RGS16-Gao;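 also: fluorescently labeled Galpha-o bound to GDP with aluminium fluoride binding biotinylated RGS beads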
Target sequence (P09471 whole entry, looked up): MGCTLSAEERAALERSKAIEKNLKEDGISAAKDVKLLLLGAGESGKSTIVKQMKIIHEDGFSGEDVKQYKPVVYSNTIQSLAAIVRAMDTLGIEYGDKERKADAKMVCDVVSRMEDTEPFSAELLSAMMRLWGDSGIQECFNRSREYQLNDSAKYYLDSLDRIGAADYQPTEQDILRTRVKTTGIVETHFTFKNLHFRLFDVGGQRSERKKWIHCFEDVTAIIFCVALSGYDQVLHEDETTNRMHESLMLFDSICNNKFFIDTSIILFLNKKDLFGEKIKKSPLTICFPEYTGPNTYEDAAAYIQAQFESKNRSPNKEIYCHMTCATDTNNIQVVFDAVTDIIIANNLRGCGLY
Target sequence (P49798 whole entry, looked up): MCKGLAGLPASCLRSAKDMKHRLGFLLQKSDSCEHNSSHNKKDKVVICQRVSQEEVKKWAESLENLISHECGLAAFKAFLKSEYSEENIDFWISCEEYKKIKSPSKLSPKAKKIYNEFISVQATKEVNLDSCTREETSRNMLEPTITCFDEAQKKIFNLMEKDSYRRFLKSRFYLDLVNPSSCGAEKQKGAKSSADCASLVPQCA
Avidin counter = counter-screen: compounds disrupting biotin binding to avidin beads; 1,700 tested, under 10 active; streptavidin beads, fluorescein-biotin binding, flow cytometry; shares compounds with RGS16-Gao; inhibition, % at 10 µM; AID 1783;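 active = inhibition above 50%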;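 also: median green fluorescence of gated singlet beads compared with DMSO control wells; 0% = DMSO wells and 100% = complete loss of bead fluorescence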
RGS8-Gao single = RGS8-Galphao interaction regulation, single point confirmation | binding response (% of control), % at 10 µM | bead-based flow cytometry RGS8-Galphao binding, fluorescence; actives lie on both sides | 1,700 compounds, 3% hits | shares compounds with RGS16-Gao; in the data active = binding response below about 72% or above about 130%; inactive = in between;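 also: Galphao activated as GDP AlF4 complex before binding bead RGS8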
RGS7-Gao single = RGS7-Galphao interaction regulation, single point confirmation; bead-based flow cytometry RGS7-Galphao binding; actives lie on both sides; AID 1837; 1,700 compounds, 7.8% hits; response (percent of control binding), % at 10 µM; shares compounds with RGS16-Gao; in the data active = response below about 75% or above about 130%; inactive = in between;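 also: fluorescent Galphao activated with GDP and aluminum fluoride binding bead-coupled RGS7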
RGS16-Gao single = confirmation of regulators of human RGS16-Galphao interaction; shares compounds with RGS16-Gao; bead-based flow cytometry, RGS16-Galphao binding; actives lie on both sides; response (% of control binding), % at 10 µM; 1,700 compounds, 4% hits; in the data active = response below about 74% or above about 130%; inactive = in between;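 also: Galphao activated as the GDP aluminium fluoride complex binding bead-coupled RGS16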
RGS4-Gao single = RGS4-Galphao interaction regulation, single point confirmation. 1,700 compounds, 4% hits. shares compounds with RGS16-Gao. RGS4-Galphao binding, multiplexed bead flow cytometry; actives lie on both sides. binding response (% of control), % at 10 µM; in the data active = binding response below about 74% or above about 130%; inactive = in between
RGS19-Gao conf = confirmation of regulators of human RGS19-Galphao interaction; 1,700 compounds, 5% hits; bead-based flow cytometry RGS19-Galphao binding; actives lie on both sides; shares compounds with RGS16-Gao; response (percent of control binding), % at 10 µM; in the data active = response below about 50% or above about 160%; inactive = in between;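 also: 100% = no compound control and 0% = blank background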
An asterisk follows results filed as active; ? = inconclusive; / = no result shown; [ ] = dose if it differs, or a comment. Most compounds without a hit are left out; they make up all but 1.2% or so of the library. Unless noted, no rule for the calls is given here.

SMILES	RGS4-Gao reg	RGS8-Gao reg	GSH fluor	RGS16-Gao	RGS7-Gao reg	Avidin fluor	RGS4-Gao HTS	Avidin counter	RGS8-Gao single	RGS7-Gao single	RGS16-Gao single	RGS4-Gao single	RGS19-Gao conf
Cc1ccc(OCC(=O)NNC(=O)C(=O)N2CCCC2)c(C)c1	118	138	20	244*[activator]	113	6	118*	1	101	100	102	99	95
Cc1ccc(N(CCC#N)C(=O)CCl)cc1C	95	80	7	21*	92	9	95*	0	101	102	103	104	107
COc1ccccc1-c1nnc2n1N=C(c1ccc(O)c(O)c1)CS2	56	59*	9	22	47*	4	56*	-2	91	83	87	91	89
CN(C)c1ccc(/C=C2\C(=N)N3C(=NC2=O)Sc2cc(S(C)(=O)=O)ccc23)cc1	106	102	/	105	?	9	/	/	/	/	/	/	/
Cc1ccc(NC(=O)CN2CCN(CCN=CC3=C(O)CC(c4ccc(C)cc4)CC3=O)CC2)cc1 (stereo not drawn)	102	98	23	101	100	11	/	/	/	/	/	/	/
OC1(c2ccc(Cl)c(Cl)c2)C[n+]2ccccc2N1Cc1ccccc1 (stereo not drawn)	104	101	/	103	?	8	/	/	/	/	/	/	/
CC(=O)/C(=N/Nc1ccccc1Cl)Sc1nnc(C(O)c2ccccc2)n1-c1ccccc1 (stereo not drawn)	99	100	15	90	98	9	/	/	/	/	/	/	/
COc1cc2c(-c3ccc(O)cc3)nc3c(c(C)nn3-c3ccccc3)c2cc1OC	200*[activator]	100	5	468	89	8	/	1	100	96	97	98	102
O=C(CN1CCN(Cc2ccc(Cl)cc2)C1=O)NCCCN1CCOCC1	18*	14*	19	13*	8.9*	-1	/	2	100	100	101	102	100
Nc1ccc(-c2nc3c(Cl)cc(N)cc3[nH]2)cc1	78	63	2	89	26*	1	78*	1	103	100	107	101	128
CC(=O)Nc1ccc(OC(=O)c2cc3cc(Br)cc(Br)c3oc2=O)cc1	91	80	8	19*	81	4	91*	-2	100	88	96	92	96
COc1ccccc1NC(=S)NC(C)=O	102	100	9	101	102	10	/	/	/	/	/	/	/
O=C(NCc1ccccn1)c1ccco1	100	102	8	104	101	22	/	/	/	/	/	/	/
Cc1cc(NC(=O)c2ccc(C)s2)n(-c2nc3ccccc3[nH]2)n1	14*	12*	6	0.3*	13*	-2	/	0	95	87	90	92	92
COc1ccc2cc(C(=O)C3CCCN(C(=O)CCc4cnn(C)c4)C3)ccc2c1 (stereo not drawn)	101	105	17	105	104	6	/	/	/	/	/	/	/
